Reference: PubChem BioAssay AID651663 (NMMLSC, 2012)

biological target: ATP-binding cassette sub-family B member 6 (Homo sapiens) (UniProt Q9NP58); test: ABCB6 transporter inhibitors, porphyrin accumulation, dose response, flow cytometry, K562-ABCB6 cells, powder set 01 (AID 651663); conditions: 1 h; series mostly up to 100 µM; response % of control, lower = inhibition: at the top concentration
Sequence (Q9NP58 whole entry, looked up): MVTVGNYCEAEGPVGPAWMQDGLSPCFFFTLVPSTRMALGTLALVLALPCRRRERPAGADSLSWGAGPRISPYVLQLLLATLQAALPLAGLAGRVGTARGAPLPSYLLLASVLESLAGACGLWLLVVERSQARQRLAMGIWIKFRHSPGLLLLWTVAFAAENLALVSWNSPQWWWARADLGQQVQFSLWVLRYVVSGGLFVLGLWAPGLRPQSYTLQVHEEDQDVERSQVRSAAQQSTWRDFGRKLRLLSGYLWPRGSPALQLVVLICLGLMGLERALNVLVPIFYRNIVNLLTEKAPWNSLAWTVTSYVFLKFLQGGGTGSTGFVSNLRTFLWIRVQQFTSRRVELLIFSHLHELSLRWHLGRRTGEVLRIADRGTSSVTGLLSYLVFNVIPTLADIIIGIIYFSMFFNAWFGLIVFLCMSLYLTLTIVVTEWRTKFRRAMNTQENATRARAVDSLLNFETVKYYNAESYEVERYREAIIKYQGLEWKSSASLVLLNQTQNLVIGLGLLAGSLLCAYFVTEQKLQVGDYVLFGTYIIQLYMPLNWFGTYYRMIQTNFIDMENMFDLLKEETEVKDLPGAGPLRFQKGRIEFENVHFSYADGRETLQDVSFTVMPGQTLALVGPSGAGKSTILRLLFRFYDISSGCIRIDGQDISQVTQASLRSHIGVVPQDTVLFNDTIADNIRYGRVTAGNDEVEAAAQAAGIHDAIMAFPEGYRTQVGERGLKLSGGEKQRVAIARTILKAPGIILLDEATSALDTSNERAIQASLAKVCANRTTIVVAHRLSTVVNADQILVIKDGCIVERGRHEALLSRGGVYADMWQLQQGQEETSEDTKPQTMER

Response % of control, lower = inhibition, inactive:
CC(=O)Nc1ccc(NC(=O)c2nc(S(=O)(=O)Cc3cccc(C)c3)ncc2Cl)cc1 360%, CCOc1ccccc1NC(=O)c1nc(S(=O)(=O)Cc2cccc(C)c2)ncc1Cl 91.9%, CCc1ccc(NC(=O)c2nc(S(=O)(=O)Cc3ccccc3)ncc2Cl)cc1 79.5%, CC(=O)Nc1ccc(NC(=O)c2nc(S(=O)(=O)Cc3ccccc3)ncc2Cl)cc1 78.9%
